# In publication PMC5540273 (PLoS ONE, 2017):
# Like-named read-outs stand apart in the source and are kept apart here.
# How the values were obtained:
# FLT1 = conditions: concentration: 1 μM, replicates: in singlicate; n = 1
# FLT3-autoinhibited = conditions: concentration: 1 μM, replicates: in singlicate; n = 1
# FLT3 = conditions: concentration: 1 μM, replicates: in singlicate; n = 1
# FLT4 = conditions: concentration: 1 μM, replicates: in singlicate; n = 1
# FRK = conditions: concentration: 1 μM, replicates: in singlicate; n = 1
# FYN = conditions: concentration: 1 μM, replicates: in singlicate; n = 1
# GAK = conditions: concentration: 1 μM, replicates: in singlicate; n = 1
# GCN2(Kin.Dom.2,S808G) = system: T1, GCN2(Kin.Dom.2,S808G); conditions: concentration: 1 μM, replicates: in singlicate; n = 1
# T1 construct: gene EIF2AK4
# GRK1 = conditions: concentration: 1 μM, replicates: in singlicate; n = 1
# GRK2 = system: T2, GRK2; conditions: concentration: 1 μM, replicates: in singlicate; n = 1
# T2 construct: gene ADRBK1
# GRK3 = system: T3, GRK3; conditions: concentration: 1 μM, replicates: in singlicate; n = 1
# T3 construct: gene ADRBK2
# GRK4 = conditions: concentration: 1 μM, replicates: in singlicate; n = 1
# GRK7 = conditions: concentration: 1 μM, replicates: in singlicate; n = 1
# GSK3A = conditions: concentration: 1 μM, replicates: in singlicate; n = 1
# GSK3B = conditions: n = 1
# HASPIN = system: T4, HASPIN; conditions: concentration: 1 μM, replicates: in singlicate; n = 1
# T4 construct: gene GSG2
# HCK = conditions: concentration: 1 μM, replicates: in singlicate; n = 1
# HIPK1 = conditions: concentration: 1 μM, replicates: in singlicate; n = 1
# HIPK2 = conditions: concentration: 1 μM, replicates: in singlicate; n = 1
# HIPK3 = conditions: concentration: 1 μM, replicates: in singlicate; n = 1
# [1] = concentration: 1 μM, replicates: in singlicate
# 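Note: KINOMEscan kinase panel screen.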
structure (smiles),measurement,setting,value
O=C1NC(=O)C(c2ccc(Cl)cc2)=C1Nc1ccc(O)cc1 [SB-340867],%Inh,FLT1,0%
same,%Inh,FLT3-autoinhibited,0%
same,%Inh,FLT3,6%
same,%Inh,FLT4,0%
same,%Inh,FRK,0%
same,%Inh,FYN,0%
same,%Inh,GAK,0%
same,%Inh,"GCN2(Kin.Dom.2,S808G)",0%
same,%Inh,GRK1,0%
same,%Inh,GRK2,0%
same,%Inh,GRK3,0%
same,%Inh,GRK4,0%
same,%Inh,GRK7,0%
same,%Inh,GSK3A,29%
same,%Inh,GSK3B; 1 µM,0%
same,%Inh,HASPIN,9%
same,%Inh,HCK,0%
same,%Inh,HIPK1,0%
same,%Inh,HIPK2,0%
same,%Inh,HIPK3,0%
Cc1nccc(-c2c(-c3ccc(F)cc3)ncn2CCCN2CCOCC2)n1.Cl [SB-282975],%Inh,FLT1,21%
same,%Inh,FLT3-autoinhibited,19%
same,%Inh,FLT3,6%
same,%Inh,FLT4,23%
same,%Inh,FRK,2%
same,%Inh,FYN,9%
same,%Inh,GAK,9%
same,%Inh,"GCN2(Kin.Dom.2,S808G)",0%
same,%Inh,GRK1,78%
same,%Inh,GRK2,0%
same,%Inh,GRK3,34%
same,%Inh,GRK4,0%
same,%Inh,GRK7,23%
same,%Inh,GSK3A,23%
same,%Inh,GSK3B; [1],17%
same,%Inh,HASPIN,23%
same,%Inh,HCK,8%
same,%Inh,HIPK1,0%
same,%Inh,HIPK2,0%
same,%Inh,HIPK3,14%
Cc1ccc(NC(=O)Nc2ccccc2)cc1-c1ccc(C(=O)Nc2ccncc2)cc1 [GSK1398471],%Inh,FLT1,32%
same,%Inh,FLT3-autoinhibited,0%
same,%Inh,FLT3,36%
same,%Inh,FLT4,21%
same,%Inh,FRK,61%
same,%Inh,FYN,33%
same,%Inh,GAK,4%
same,%Inh,"GCN2(Kin.Dom.2,S808G)",50%
same,%Inh,GRK1,2%
same,%Inh,GRK2,0%
same,%Inh,GRK3,0%
same,%Inh,GRK4,0%
same,%Inh,GRK7,0%
same,%Inh,GSK3A,12%
same,%Inh,GSK3B; [1],11%
same,%Inh,HASPIN,1%
same,%Inh,HCK,0%
same,%Inh,HIPK1,0%
same,%Inh,HIPK2,0%
same,%Inh,HIPK3,13%
CCc1ccc(-c2ccc3c(c2)-c2n[nH]cc2S(=O)(=O)N3C)cc1,%Inh,FLT1,14%
same,%Inh,FLT3-autoinhibited,4%
same,%Inh,FLT3,56%
same,%Inh,FLT4,0%
same,%Inh,FRK,2%
same,%Inh,FYN,14%
same,%Inh,GAK,0%
same,%Inh,"GCN2(Kin.Dom.2,S808G)",24%
same,%Inh,GRK1,6%
same,%Inh,GRK2,0%
same,%Inh,GRK3,0%
same,%Inh,GRK4,0%
same,%Inh,GRK7,0%
same,%Inh,GSK3A,35%
same,%Inh,GSK3B; [1],0%
same,%Inh,HASPIN,4%
same,%Inh,HCK,16%
same,%Inh,HIPK1,0%
same,%Inh,HIPK2,0%
same,%Inh,HIPK3,0%
CCCCc1nn2ncccc2c1-c1ccnc(NC2CC2)n1 [GW684374],%Inh,FLT1,61%
same,%Inh,FLT3-autoinhibited,0%
same,%Inh,FLT3,29%
same,%Inh,FLT4,0%
same,%Inh,FRK,0%
same,%Inh,FYN,23%
same,%Inh,GAK,72%
same,%Inh,"GCN2(Kin.Dom.2,S808G)",0%
same,%Inh,GRK1,0%
same,%Inh,GRK2,0%
same,%Inh,GRK3,17%
same,%Inh,GRK4,0%
same,%Inh,GRK7,0%
same,%Inh,GSK3A,4%
same,%Inh,GSK3B; [1],1%
same,%Inh,HASPIN,0%
same,%Inh,HCK,0%
same,%Inh,HIPK1,0%
same,%Inh,HIPK2,0%
same,%Inh,HIPK3,8%
Cc1ccccc1-c1cc(-c2c[nH]nc2-c2ccccn2)ccn1 [GW680061],%Inh,FLT1,6%
same,%Inh,FLT3-autoinhibited,0%
same,%Inh,FLT3,0%
same,%Inh,FLT4,11%
same,%Inh,FRK,13%
same,%Inh,FYN,18%
same,%Inh,GAK,11%
same,%Inh,"GCN2(Kin.Dom.2,S808G)",25%
same,%Inh,GRK1,7%
same,%Inh,GRK2,0%
same,%Inh,GRK3,37%
same,%Inh,GRK4,0%
same,%Inh,GRK7,0%
same,%Inh,GSK3A,0%
same,%Inh,GSK3B; [1],1%
same,%Inh,HASPIN,0%
same,%Inh,HCK,0%
same,%Inh,HIPK1,4%
same,%Inh,HIPK2,0%
same,%Inh,HIPK3,10%
CC(C)c1cc(-c2ccc3c(N)n[nH]c3c2)nc(N)n1 [GSK2250882],%Inh,FLT1,4%
same,%Inh,FLT3-autoinhibited,0%
same,%Inh,FLT3,0%
same,%Inh,FLT4,0%
same,%Inh,FRK,0%
same,%Inh,FYN,22%
same,%Inh,GAK,13%
same,%Inh,"GCN2(Kin.Dom.2,S808G)",0%
same,%Inh,GRK1,0%
same,%Inh,GRK2,0%
same,%Inh,GRK3,0%
same,%Inh,GRK4,10%
same,%Inh,GRK7,0%
same,%Inh,GSK3A,0%
same,%Inh,GSK3B; [1],0%
same,%Inh,HASPIN,83%
same,%Inh,HCK,0%
same,%Inh,HIPK1,15%
same,%Inh,HIPK2,0%
same,%Inh,HIPK3,9%
COc1cccc(NC(=O)Nc2ccc(C)c(-c3ccc(C(=O)Nc4ccncc4)cc3)c2)c1 [GSK1398474],%Inh,FLT1,37%
same,%Inh,FLT3-autoinhibited,0%
same,%Inh,FLT3,25%
same,%Inh,FLT4,41%
same,%Inh,FRK,10%
same,%Inh,FYN,25%
same,%Inh,GAK,0%
same,%Inh,"GCN2(Kin.Dom.2,S808G)",0%
same,%Inh,GRK1,28%
same,%Inh,GRK2,0%
same,%Inh,GRK3,0%
same,%Inh,GRK4,3%
same,%Inh,GRK7,0%
same,%Inh,GSK3A,10%
same,%Inh,GSK3B; [1],13%
same,%Inh,HASPIN,0%
same,%Inh,HCK,0%
same,%Inh,HIPK1,0%
same,%Inh,HIPK2,0%
same,%Inh,HIPK3,20%
Cc1c(Cn2c3ccccc3n3c(=O)cc(N4CCOCC4)nc23)cccc1C(F)(F)F [GSK2306394],%Inh,FLT1,27%
same,%Inh,FLT3-autoinhibited,17%
same,%Inh,FLT3,11%
same,%Inh,FLT4,18%
same,%Inh,FRK,0%
same,%Inh,FYN,20%
same,%Inh,GAK,18%
same,%Inh,"GCN2(Kin.Dom.2,S808G)",5%
same,%Inh,GRK1,0%
same,%Inh,GRK2,0%
same,%Inh,GRK3,0%
same,%Inh,GRK4,0%
same,%Inh,GRK7,0%
same,%Inh,GSK3A,13%
same,%Inh,GSK3B; [1],18%
same,%Inh,HASPIN,0%
same,%Inh,HCK,0%
same,%Inh,HIPK1,0%
same,%Inh,HIPK2,0%
same,%Inh,HIPK3,16%
Cc1cccc2c(-c3ccncn3)c(-c3ccc(F)cc3)nn12 [GW515532],%Inh,FLT1,32%
same,%Inh,FLT3-autoinhibited,12%
same,%Inh,FLT3,0%
same,%Inh,FLT4,10%
same,%Inh,FRK,0%
same,%Inh,FYN,1%
same,%Inh,GAK,76%
same,%Inh,"GCN2(Kin.Dom.2,S808G)",18%
same,%Inh,GRK1,3%
same,%Inh,GRK2,0%
same,%Inh,GRK3,0%
same,%Inh,GRK4,12%
same,%Inh,GRK7,0%
same,%Inh,GSK3A,1%
same,%Inh,GSK3B; [1],0%
same,%Inh,HASPIN,21%
same,%Inh,HCK,0%
same,%Inh,HIPK1,0%
same,%Inh,HIPK2,0%
same,%Inh,HIPK3,0%
CC(=O)c1c(C)c2cnc(Nc3ccc(N4CCNCC4)cn3)nc2n(C2CCCC2)c1=O,%Inh,FLT1,0%
same,%Inh,FLT3-autoinhibited,0%
same,%Inh,FLT3,0%
same,%Inh,FLT4,0%
same,%Inh,FRK,7%
same,%Inh,FYN,0%
same,%Inh,GAK,0%
same,%Inh,"GCN2(Kin.Dom.2,S808G)",0%
same,%Inh,GRK1,10%
same,%Inh,GRK2,0%
same,%Inh,GRK3,9%
same,%Inh,GRK4,7%
same,%Inh,GRK7,8%
same,%Inh,GSK3A,0%
same,%Inh,GSK3B; [1],0%
same,%Inh,HASPIN,0%
same,%Inh,HCK,0%
same,%Inh,HIPK1,20%
same,%Inh,HIPK2,0%
same,%Inh,HIPK3,0%
COC(=O)c1cccc(NC(=O)NC2CCN(c3ccnc(Nc4ccc(OC)cc4)n3)C2)c1 (stereo not drawn) [GSK1379746],%Inh,FLT1,26%
same,%Inh,FLT3-autoinhibited,0%
same,%Inh,FLT3,0%
same,%Inh,FLT4,4%
same,%Inh,FRK,11%
same,%Inh,FYN,8%
same,%Inh,GAK,0%
same,%Inh,"GCN2(Kin.Dom.2,S808G)",0%
same,%Inh,GRK1,0%
same,%Inh,GRK2,0%
same,%Inh,GRK3,43%
same,%Inh,GRK4,0%
same,%Inh,GRK7,0%
same,%Inh,GSK3A,0%
same,%Inh,GSK3B; [1],12%
same,%Inh,HASPIN,0%
same,%Inh,HCK,0%
same,%Inh,HIPK1,0%
same,%Inh,HIPK2,0%
same,%Inh,HIPK3,0%
